According to the supplement of paper PMC8773631:
Structures can show the parent of a compound that is named as a salt. ± gives the uncertainty stated by the source.

What follows are compounds tested on NCC-MFS5-C1 (assay: cell viability relative to DMSO control; higher = less growth inhibition). Settings: 10 µM; treatment time: 3 days.
Experimental: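 NCC-MFS5-C1 myxofibrosarcoma cells (1x10^4 per well, 384-well) were treated on day 2 with 10 µM of each drug. On day 5, viability was read by CCK-8 absorbance at 450 nm and normalised to the DMSO control (%), n = 2.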
CC[C@H](Nc1ncnc2[nH]cnc12)c1nc2cccc(F)c2c(=O)n1-c1ccccc1 [CAL-101 (Idelalisib, GS-1101)] was tested, and the cell viability was 72.3 ± 6.2%. Compound CC(C)C[C@H](NC(=O)[C@H](Cc1ccccc1)NC(=O)c1cnccn1)B(O)O [Bortezomib (PS-341)] has a cell viability of 4.89 ± 1.4%. For CC(=O)O[C@@]12CO[C@@H]1C[C@H](O)[C@@]1(C)C(=O)[C@H](O)C3=C(C)[C@@H](OC(=O)[C@H](O)[C@@H](NC(=O)OC(C)(C)C)c4ccccc4)C[C@@](O)([C@@H](OC(=O)c4ccccc4)[C@H]21)C3(C)C [Docetaxel], the cell viability was 67 ± 2.2%. In the case of COc1ccc2[nH]c([S@@+]([O-])Cc3ncc(C)c(OC)c3C)nc2c1 [Esomeprazole Sodium], the cell viability is reported as 74.6 ± 1.4%. In the case of C/C(=C\c1csc(C)n1)[C@@H]1C[C@@H]2O[C@]2(C)CCC[C@H](C)[C@H](O)[C@@H](C)C(=O)C(C)(C)[C@@H](O)CC(=O)N1, the cell viability is reported as 51.24 ± 0.45%. For CCN1CCN(Cc2ccc(Nc3ncc(F)c(-c4cc(F)c5nc(C)n(C(C)C)c5c4)n3)nc2)CC1 [Abemaciclib mesylate], the cell viability was 84.2 ± 9%. Cc1ccc(-n2[nH]c(C)c(N=Nc3cccc(-c4cccc(C(=O)O)c4)c3O)c2=O)cc1C [Eltrombopag Olamine] showed a cell viability of 111 ± 5.6%. Work on O=C(O)CCCN1CCC(O[C@@H](c2ccc(Cl)cc2)c2ccccn2)CC1 [Bepotastine Besilate] yielded a cell viability of 78.7 ± 2.6%. With Nc1nc(F)nc2c1ncn2[C@@H]1O[C@H](COP(=O)(O)O)[C@@H](O)[C@@H]1O [Fludarabine Phosphate] the cell viability was 104 ± 3.5%. Compound CNC(=O)c1ccc(-c2cnc3ncc(Cc4ccc5ncccc5c4)n3n2)cc1F has a cell viability of 80.9 ± 7.9%. In the case of CCC[C@@H]1C[C@@H](C(=O)N[C@@H]([C@H]2O[C@H](SC)[C@H](O)[C@@H](O)[C@H]2O)[C@@H](C)O)N(C)C1 [Lincomycin HCl], the cell viability is reported as 80.5 ± 9.3%. In the case of Nc1cccc2c1C(=O)N(C1CCC(=O)NC1=O)C2=O (stereo not given) [Pomalidomide], the cell viability is reported as 97.7 ± 6.4%. Compound CC(=O)OCC(=O)[C@@]1(O)CC[C@H]2[C@@H]3CCC4=CC(=O)CC[C@]4(C)[C@H]3C(=O)C[C@@]21C [Cortisone acetate] has a cell viability of 90.9 ± 9.9%. O=C(O)C1=CO[C@@H](O[C@@H]2O[C@H](CO)[C@@H](O)[C@H](O)[C@H]2O)[C@@H]2C(CO)=CC[C@H]12 [Geniposidic acid] was tested, and the cell viability was 85.8 ± 4.8%. COc1cc([C@@H]2c3cc4c(cc3[C@@H](O[C@@H]3O[C@@H]5CO[C@@H](C)O[C@H]5[C@H](O)[C@H]3O)[C@H]3COC(=O)[C@H]23)OCO4)cc(OC)c1O [Etoposide] showed a cell viability of 74.3 ± 9%. In the case of CCCCNc1ncc(-c2ccc(CN3CCOCC3)cn2)c(NC2CCC(O)CC2)n1 (stereo not given), the cell viability is reported as 36.41 ± 0.22%. With Nc1nc2n[nH]nc2c(=O)[nH]1 [Azaguanine-8] the cell viability was 85.2 ± 7%. In the case of COc1cccc2c1C(=O)c1c(O)c3c(c(O)c1C2=O)C[C@@](O)(C(C)=O)C[C@@H]3O[C@H]1C[C@H](N)[C@H](O)[C@H](C)O1 [Daunorubicin HCl], the cell viability is reported as 14.4 ± 6.7%. For CC(=O)O[C@]1(C(C)=O)CC[C@H]2[C@@H]3C=C(C)C4=CC(=O)CC[C@]4(C)[C@H]3CC[C@@]21C [Megestrol Acetate], the cell viability was 93.9 ± 4%. CC[C@]1(O)C[C@H]2CN(CCc3c([nH]c4ccccc34)[C@@](C(=O)OC)(c3cc4c(cc3OC)N(C=O)[C@H]3[C@@](O)(C(=O)OC)[C@H](OC(C)=O)[C@]5(CC)C=CCN6CC[C@]43[C@@H]65)C2)C1 [Vincristine] was tested, and the cell viability was 29.8 ± 4.2%. CC(C)(C)c1cc(NC(=O)Nc2ccc(-c3cn4c(n3)sc3cc(OCCN5CCOCC5)ccc34)cc2)no1 [Quizartinib (AC220)] gave a cell viability of 57.8 ± 2.7%. Nc1nc(Cl)nc2c1ncn2[C@@H]1O[C@H](CO)[C@@H](O)[C@@H]1F [Clofarabine] showed a cell viability of 98.8 ± 21%. Compound Cc1ccc(Nc2nccc(N(C)c3ccc4c(C)n(C)nc4c3)n2)cc1S(N)(=O)=O has a cell viability of 61 ± 11%. Compound Clc1ccc(Nc2nnc(Cc3ccncc3)c3ccccc23)cc1 [Vatalanib (PTK787) 2HCl] has a cell viability of 59.1 ± 0.89%. Cc1cn(-c2cc(NC(=O)c3ccc(C)c(Nc4nccc(-c5cccnc5)n4)c3)cc(C(F)(F)F)c2)cn1 [Nilotinib (AMN-107)] was tested, and the cell viability was 57.2 ± 3.6%. For CCCS(=O)(=O)Nc1ccc(F)c(C(=O)c2c[nH]c3ncc(-c4ccc(Cl)cc4)cc23)c1F [Vemurafenib (PLX4032, RG7204)], the cell viability was 76 ± 3.5%. Cc1ccc(F)c(NC(=O)Nc2ccc(-c3cccc4[nH]nc(N)c34)cc2)c1 [Linifanib (ABT-869)] gave a cell viability of 46.3 ± 12%. O=C(O)C1(C(=O)O)CCC1.[NH2-].[NH2-].[Pt+2] [Carboplatin] showed a cell viability of 83.7 ± 2.2%. Compound CN(C)c1nc(N(C)C)nc(N(C)C)n1 [Altretamine] has a cell viability of 103 ± 3.1%. CC[C@]1(O)C[C@@H]2CN(CCc3c([nH]c4ccccc34)[C@@](C(=O)OC)(c3cc4c(cc3OC)N(C)[C@H]3[C@@](O)(C(=O)OC)[C@H](OC(C)=O)[C@]5(CC)C=CCN6CC[C@]43[C@@H]65)C2)C1 [Vinblastine sulfate] was tested, and the cell viability was 35.1 ± 2.5%. COc1ccc(/C=C/C(=O)Nc2ccccc2C(=O)O)cc1OC [Tranilast] gave a cell viability of 80.2 ± 2.5%. In the case of CS(=O)(=O)CCNCc1ccc(-c2ccc3ncnc(Nc4ccc(OCc5cccc(F)c5)c(Cl)c4)c3c2)o1, the cell viability is reported as 77.3 ± 25%. In the case of COc1cccc2c1C(=O)c1c(O)c3c(c(O)c1C2=O)C[C@@](O)(C(=O)CO)C[C@@H]3O[C@H]1C[C@H](N)[C@@H](O)[C@H](C)O1 [Epirubicin HCl], the cell viability is reported as 45.5 ± 1%. Work on COc1cc([C@@H]2c3cc4c(cc3[C@@H](O[C@@H]3O[C@@H]5CO[C@@H](c6cccs6)O[C@H]5[C@H](O)[C@H]3O)[C@H]3COC(=O)[C@H]23)OCO4)cc(OC)c1O [Teniposide] yielded a cell viability of 76.7 ± 4.4%. O=S(=O)(O)CCS [Mesna] gave a cell viability of 76.99 ± 0.32%. In the case of O=c1c(-c2ccc(O)cc2)coc2cc(O)cc(O)c12 [Genistein], the cell viability is reported as 81.4 ± 10%. C[C@]1(O)C[C@@H](c2nc(-c3ccc4ccc(-c5ccccc5)nc4c3)c3c(N)nccn32)C1 [Linsitinib (OSI-906)] gave a cell viability of 57 ± 0.57%. Work on CCc1c2c(nc3ccc(OC(=O)N4CCC(N5CCCCC5)CC4)cc13)-c1cc3c(c(=O)n1C2)COC(=O)[C@]3(O)CC [Irinotecan HCl Trihydrate] yielded a cell viability of 64.1 ± 2.3%. CC1=C(CC(=O)O)c2cc(F)ccc2/C1=C\c1ccc([S+](C)[O-])cc1 (stereo not given) [Sulindac] gave a cell viability of 103.76 ± 0.032%. C#Cc1cccc(Nc2ncnc3cc(OCCOC)c(OCCOC)cc23)c1 [Erlotinib HCl (OSI-744)] gave a cell viability of 81.6 ± 1%.
